Screens as filed in PubChem BioAssay.
HT1080NT lethal: qHTS for induction of synthetic lethality in tumor cells producing 2HG: qHTS for the HT-1080-NT fibrosarcoma cell line | HT-1080-NT fibrosarcoma viability, CellTiter-Glo ATP luminescence, 48 h | Potency, µM (highest dose often 46.1 µM), without a hit: at the top dose activity, negative = less viability, most hits filed as cytotoxic | hit rate 1.6% among 360,000 | AID 686970, 2013;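 also: NT is the 2HG producing partner of a matched IDH1 knockdown line; 0% = DMSO-treated cells and -100% = media-only wells without cells; nearly all actives have a fitted effect of over 55% in size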
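Compounds were tested in concentration-response format on HT-1080-NT cells for 48 hours at 37 degrees C. Cell viability came from CellTiter-Glo luminescence; curves were classified by r2, response magnitude and activity.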
KB-3-1 cytotox: qHTS assay for MDR1-selective chemotherapeutics: Primary screen using the parental adenocarcinoma cell KB-3-1; KB-3-1 viability, CellTiter-Glo ATP luminescence, 72 h; Potency, µM (titrated, usually from 46.1 µM), actives largely listed as cytotoxic; hit rate 1.4% among 400,000; AID 1347075, 2019; also: % is scaled to controls: 0 for no effect and ±100 for the full control effect; nearly all actives have a fitted effect of over 60% in size
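72 h, 37 °C compound treatment of KB-3-1 parental cells; CellTiter-Glo added, 10 min, luminescence read. Data corrected against DMSO-only plates and normalized before curve fitting.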
KB-V1 cytotox: qHTS assay for MDR1-selective chemotherapeutics: Primary screen using the drug-selected MDR subline cells KB-V1 | KB-V1 MDR cells viability, CellTiter-Glo, 72 h | hit rate 3.4% among 400,000 | Potency, µM (series often up to 46.1 µM), actives largely listed as cytotoxic; also: % is scaled to controls: 0 for no effect and ±100 for the full control effect; nearly all actives have a fitted effect of over 60% in size
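KB-V1 cells (P-gp-expressing MDR subline of KB-3-1) in phenol-red-free DMEM with 10% FBS were exposed to library compounds over a concentration series for 72 h at 37 degrees C. Viability read by CellTiter-Glo luminescence; concentration-effect curves fitted after normalization.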
TGFb SMAD3 inh: qHTS for Inhibitors of TGF-b | HepG2 CAGA-GFP TGF-b/SMAD3 reporter, GFP fluorescence, 18 h; TGF-beta stimulated, 500 pg/mL final | Potency, µM (titrated, usually from 46.1 µM), inactives show top-dose activity, negative = inhibition, most hits filed as inhibitors | hit rate 1.2% among 410,000 | AID 588855, 2011; also: % is scaled to controls: 0 for no effect and ±100 for the full control effect; nearly all actives have a fitted effect of over 65% in size
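First, reporter cells (HEPG2 CAGA-GFP) rested 2 h at 37 degrees C. Next, compounds were pinned in and TGF-beta added to 500 pg/mL final. After 18 h, GFP was imaged per cell and summed per well.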
HT1080 IDH1KD tx: qHTS for induction of synthetic lethality in tumor cells producing 2HG: qHTS for the HT-1080-IDH1KD cell line. HT-1080 IDH1 knockdown viability, ATP luminescence, 48 h. Potency, µM (series often up to 46.1 µM), for inactives: top-dose activity, negative = toxicity, usual class: cytotoxic. hit rate 2% among 360,000;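 also: 0% = DMSO wells and -100% = cell-free medium wells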
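Cytotoxicity counter-line: IDH1KD HT-1080, 48 h, CellTiter-Glo. Curves classed by r2, magnitude and activity.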
HepG2 tox: qHTS for Inhibitors of TGF-b: Cytotox Counterscreen. Potency, µM (top dose mostly 46.1 µM), inactives show top-dose activity change, negative = cytotoxicity, usual class: cytotoxic. HepG2 CAGA-GFP viability, ATP luminescence, 18 h. hit rate 0.76% among 410,000
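CellTiter-Glo luminescence gave cytotoxicity after 18 hours at 37 degrees C. The cells were HepG2 CAGA-GFP in 1% FBS DMEM, stimulated with 500 pg/mL TGF-beta after compound addition. %Activity was normalised to no-cell wells (complete cell-killing) and DMSO (no toxicity), and curves were fitted and classified.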
* hit, by the source's call; i = inactive; ? = inconclusive; . = not tested or not shown. Sampled rows, rich in hits. Any-hit rate of the full collection: about 6.6%. Calls follow the shape of the dose curve; as a rule, active = well fitted curve in the direction sought with a large enough effect; inconclusive = small, poorly fitted or top-dose-only effect, or another doubt; inactive = no such curve, though single readings can be large; an effect the other way counts as inactive or inconclusive. Potency is read from the fitted curve at half-maximal effect.

SMILES	HT1080NT lethal	KB-3-1 cytotox	KB-V1 cytotox	TGFb SMAD3 inh	HT1080 IDH1KD tx	HepG2 tox
O=C(NCc1ccccc1)C1Cc2c(-c3ccc4c(c3)OCO4)ccnc2O1 (centres undefined)	?	0.82µM*	1.16µM*	-19.1%	0.411µM*	-2.1%
COc1ccc(S(=O)(=O)NCCc2sc(-c3ccccc3)nc2C)cc1OC	.	i	?	-2.9%	.	-29.6%
CCN(CC)CCNC(=O)c1cc2c(=O)n(C)c3ccccc3c2s1	?	i	?	-18.4%	?	-53.3%
CN(C)c1ccc(/C=C(\C#N)c2ccccc2)cc1	11.6µM*	?	?	-22.5%	10.3µM*	-7.7%
CCOC(=O)c1cnn(-c2ccc(C(=O)Nc3cc(OC)c(OC)c(OC)c3)cc2)c1N	.	i	i	1.6%	.	-17.7%
Cc1ccc(CNC(=O)c2ccc(OCC3CCCO3)cc2)cc1 (centres undefined)	6.7%	i	i	-6.1%	7.8%	-7.9%
O=c1[nH]c(CSc2nc(-c3ccc(F)cc3)cs2)nc2ccccc12	4.0%	i	5.8µM*	3.5%	0.5%	-2.8%
CCc1ccc(C(=O)c2cn(CC(=O)Nc3ccc4c(c3)OCO4)c3ccc(OC)cc3c2=O)cc1	.	i	?	5.3%	.	-0.4%
CCCn1c(=O)c(C(=O)Nc2cccc(C)c2)c(O)c2ccccc21	10.5%	i	i	0.7%	10.5%	-1.5%
Fc1ccc(NC(=S)NNc2ncc(C(F)(F)F)cc2Cl)c(F)c1	?	20.6µM*	14.6µM*	?	16.4µM*	-131.3%
C=CCNC1=C(Cl)C(=O)c2ccccc2C1=O	-15.0%	?	?	?	-25.6%	12.6µM*
COc1cc2c(cc1OC)C1(Nc3c-2c(-c2ccccc2)nn3-c2ccccc2)C(=O)Nc2ccccc21 (centres undefined)	?	?	?	15.8µM*	-30.0%	-13.0%
Cc1ccc(Cl)cc1NC(=O)c1cccc(OC(F)F)c1	-9.5%	i	18.4µM*	20.1%	-11.2%	-1.9%
CCc1nc2sc3ccccc3c(=O)c2c(=O)n1Cc1ccco1	?	i	i	-3.1%	25.9µM*	-8.4%
COc1ccc(NC(=O)/C(C#N)=C/c2ccc(OCc3cc(=O)n4nc(C)sc4n3)cc2)cc1	.	?	?	2.5%	.	9.5%
Cc1ccc(C2c3c(-c4ccccc4O)n[nH]c3C(=O)N2CCc2ccccc2)cc1 (centres undefined)	.	.	.	11.2µM*	.	-95.0%
CCn1c(SCC(=O)Nc2cccc(S(=O)(=O)N(C)c3ccccc3)c2)nnc1C1CC1	-7.5%	i	20.6µM*	-10.0%	-1.9%	-15.7%
CN(C)c1ccc(CNC(=O)Cc2ccc(NC(=O)N3CCCCc4ccccc43)cc2)cc1	.	i	i	-22.7%	.	-27.1%
Cc1ccc(S(=O)(=O)c2c(O)cc(C)c(NS(=O)(=O)c3ccc(Cl)cc3)c2C)cc1	.	i	i	?	.	-71.5%
N#CC(C#N)=Cc1cn(-c2ncc(C(F)(F)F)cc2Cl)c2ccccc12	?	i	?	3.4%	19.3%	-8.0%
COc1ccc(NC(=O)CCCS(=O)(=O)c2nc(-c3ccccc3OC)cc(C(F)(F)F)n2)c(OC)c1	.	i	?	-11.3%	.	-5.2%
O=S(=O)(Nc1cccc(Cl)c1)c1ccc2[nH]c3c(c2c1)CCCCCC3	.	i	i	11.2µM*	.	20µM*
COc1cc(/C=N/Nc2nc3ccccc3s2)cc([N+](=O)[O-])c1O	-6.6%	i	i	-18.5%	4.6%	-23.2%
COc1ccc2c(C)c(CCC(=O)NCCc3ccccc3OC)c(=O)oc2c1	.	i	?	-0.7%	.	-2.1%
O=C(Nc1ccccc1)Nc1csc2ccccc12	-22.5%	i	?	?	?	17.8µM*
SMILES	HT1080NT lethal	KB-3-1 cytotox	KB-V1 cytotox	TGFb SMAD3 inh	HT1080 IDH1KD tx	HepG2 tox
Oc1ccc(Cc2ccccc2)c2cccnc12	?	23.1µM*	i	-19.7%	?	-5.4%
Cc1cc(C)c2sc(N(CCN(C)C)C(=O)CCS(=O)(=O)c3ccccc3)nc2c1	-11.6%	?	i	-33.1%	-5.9%	-93.5%
CC(=O)N1N=C(c2ccc(NS(=O)(=O)c3ccccc3)cc2)CC1c1ccco1 (centres undefined)	4.61µM*	?	i	?	5.17µM*	-24.2%
CCOc1ccc(CCNC(=O)CCn2c(=O)c3cccn3c3ccc(F)cc32)cc1OCC	.	.	.	-17.3%	.	-28.5%
CC1CCN(C(=O)COc2cccc3c2CCN(Cc2ccccc2)C3=O)CC1	-23.2%	?	i	0.0%	-26.3%	-8.0%
CCN(c1ccccc1)S(=O)(=O)c1ccc(C(=O)Nc2cccc(NC(C)=O)c2)cc1	-5.0%	i	i	-11.2%	-5.8%	-19.6%
COc1ccc(C(CNc2ncnc3sccc23)N(C)C)cc1OC (centres undefined)	-23.7%	i	?	-2.8%	-5.4%	-17.2%
Cc1ccc(Oc2nnc(-c3ccc(C)cc3)c3ccccc23)cc1	14.2%	?	18.4µM*	-0.4%	-0.4%	-2.2%
COc1ccc(CNC(=S)N2CCN(Cc3ccccc3)CC2)cc1	-16.7%	i	16.4µM*	?	-1.5%	-32.8%
COc1ccc(C2=C(C)C(N3CCC(C(=O)NCc4ccco4)CC3)=NS2(=O)=O)cc1	.	i	i	-29.8%	.	-1.6%
COc1cccc2sc(Nc3nc(-c4cc5ccccc5oc4=O)cs3)nc12	5.17µM*	?	8.2µM*	-16.2%	2.06µM*	-56.4%
COC(=O)C(CC(=O)c1ccc(Br)cc1)n1ccnc1 (centres undefined)	.	i	i	4.47µM*	.	7.94µM*
Cc1ccc(Cl)cc1N1CCN(S(=O)(=O)c2ccc3[nH]c4c(c3c2)CCCC4)CC1	.	i	i	10µM*	.	-3.7%
O=C(NCc1cccnc1)/C(=C/c1ccc(-c2ccc(Cl)cc2)o1)S(=O)(=O)c1ccccc1	6.31µM*	i	?	?	5.62µM*	4.47µM*
Cc1ccc(CNC(=O)c2ccc([N+](=O)[O-])o2)cc1	?	?	?	-18.3%	?	14.1µM*
Cc1ccc2nccnc2c1	.	?	16.4µM*	8.91µM*	.	5.62µM*
Cc1cc(C)cc(NC(=O)C(=O)NCC(c2cccnc2)N2CCc3ccccc3C2)c1 (centres undefined)	.	i	?	?	.	-19.8%
COc1ccc2c(c1)c1nnc(SC)nc1n2Cc1ccccc1	5.0%	.	.	.	10.3%	.
